Measurements: PubChem BioAssay
A number with no mark means an inactive call. Calls of active or inactive are those of the source. Cut-off read from the data, not from the text of the source, unless noted: active = inhibition above about 25%; inactive = the rest.

Biological target: Nuclear receptor coactivator 1 (Homo sapiens) (UniProt Q15788)
Assay: SRC1 coactivator transcriptional activity inhibitors, confirmation, cell-based, luminescence, quadruplicate (AID 588820;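 active = mean inhibition above 46.68%, the untreated control wells mean plus 3 SD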;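 note: 0% = DMSO wells and 100% = gossypol 36 µM treated wells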)
Settings: HEK293 GAL4-SRC1 luciferase reporter, at 3.6 µM, active compounds read high

Sequence of Nuclear receptor coactivator 1 (Homo sapiens) (Q15788 whole entry, looked up): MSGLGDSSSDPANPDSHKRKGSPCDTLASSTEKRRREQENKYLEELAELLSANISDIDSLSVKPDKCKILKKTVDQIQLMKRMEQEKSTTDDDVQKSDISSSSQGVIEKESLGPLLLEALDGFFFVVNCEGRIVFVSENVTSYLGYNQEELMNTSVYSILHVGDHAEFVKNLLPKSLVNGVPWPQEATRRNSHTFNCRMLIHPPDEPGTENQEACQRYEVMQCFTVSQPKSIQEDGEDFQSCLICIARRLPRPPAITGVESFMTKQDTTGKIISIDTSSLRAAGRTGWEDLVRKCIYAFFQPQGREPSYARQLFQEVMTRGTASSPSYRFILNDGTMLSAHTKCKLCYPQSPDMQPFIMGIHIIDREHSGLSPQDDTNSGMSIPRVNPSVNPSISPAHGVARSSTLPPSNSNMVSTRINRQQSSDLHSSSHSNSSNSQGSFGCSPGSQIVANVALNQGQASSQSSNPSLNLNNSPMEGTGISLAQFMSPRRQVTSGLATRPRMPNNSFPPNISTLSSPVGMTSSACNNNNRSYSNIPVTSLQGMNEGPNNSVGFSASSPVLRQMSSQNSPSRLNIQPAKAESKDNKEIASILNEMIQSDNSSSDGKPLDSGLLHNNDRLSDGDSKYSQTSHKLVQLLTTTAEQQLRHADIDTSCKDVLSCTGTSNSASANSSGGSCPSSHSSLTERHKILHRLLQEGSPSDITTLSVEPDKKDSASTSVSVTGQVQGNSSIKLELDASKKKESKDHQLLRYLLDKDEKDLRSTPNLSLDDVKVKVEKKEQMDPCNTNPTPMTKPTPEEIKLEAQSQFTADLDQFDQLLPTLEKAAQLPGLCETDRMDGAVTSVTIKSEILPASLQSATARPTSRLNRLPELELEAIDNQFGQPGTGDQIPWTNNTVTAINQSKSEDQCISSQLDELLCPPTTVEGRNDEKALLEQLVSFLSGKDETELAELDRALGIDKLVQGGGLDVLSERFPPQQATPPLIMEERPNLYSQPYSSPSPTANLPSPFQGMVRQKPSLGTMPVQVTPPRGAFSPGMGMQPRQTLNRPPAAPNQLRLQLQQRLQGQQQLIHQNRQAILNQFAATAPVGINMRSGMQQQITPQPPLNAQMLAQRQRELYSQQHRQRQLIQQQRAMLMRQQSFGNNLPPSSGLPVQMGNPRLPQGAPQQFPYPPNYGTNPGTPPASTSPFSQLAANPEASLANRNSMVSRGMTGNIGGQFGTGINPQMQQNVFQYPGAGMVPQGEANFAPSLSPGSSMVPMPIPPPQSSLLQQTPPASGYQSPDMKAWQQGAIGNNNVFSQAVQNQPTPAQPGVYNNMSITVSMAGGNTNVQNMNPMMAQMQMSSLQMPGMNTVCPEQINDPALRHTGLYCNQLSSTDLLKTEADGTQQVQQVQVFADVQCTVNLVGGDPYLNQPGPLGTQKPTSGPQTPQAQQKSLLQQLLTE

Point of comparison: `C/C(=N\NC(=O)C(C)Oc1ccc([N+](=O)[O-])cc1)c1ccccn1` (stereo not given), inhibition -226%. Against it:
- CC(Oc1ccc(F)cc1)C(=O)Nc1cc(S(=O)(=O)N2CCCCC2)ccc1N1CCOCC1 (stereo not given) — higher, -3.38%
- CC1Cc2ccccc2N1S(=O)(=O)c1cccc(C(=O)N2CCN(c3ncccn3)CC2)c1 (stereo not given) — higher, 16.5%
- CCCCCCCC[n+]1c(C)n(-c2ccccc2)c2ccc(NC(C)=O)cc21 — higher, 15.6%
- COc1ccc(-c2csc3ncnc(N4CCN(CCO)CC4)c23)cc1 — higher, 0.84%
- CCOc1cccc(C(=O)Nc2nc(-c3ccc(S(=O)(=O)N4CCOCC4)cc3)cs2)c1 — higher, -29.3%
- COc1ccc(Cl)cc1NC(=O)Nc1ccccc1C(N)=O — higher, 9.1%
- CC(=O)NCCOc1nc(N(C)C)nc(N(C)C)n1 — higher, -4.35%
- COc1cc2c(cc1NC(=O)/C=C/c1cc(OC)c(OC)c(OC)c1)oc1ccccc12 — higher, 3.29%
- CCCc1cc(-c2ccc(O)c(OCC)c2)c(C#N)c(N)n1 — higher, -3.92%
- O=C(NCc1ccccc1)C(c1ccccc1)N(Cc1cccs1)C(=O)c1cnccn1 (stereo not given) — higher, -71.6%
- Cn1c(=O)c2[nH]c(COc3ccc(C(C)(C)C)cc3)nc2n(C)c1=O — higher, 29.4%
- Cc1cc(C)c(OCCN2CCCC2)c(Cl)c1 — higher, -3.95%
- CC1CCN(C(=O)Cn2c3ccc(F)cc3c3nc4n(c(=O)c32)CCCS4)CC1 — higher, 4.67%
- CC(C)N1C(=O)/C(=C\c2nc3ccccc3c(=O)n2-c2ccccc2)c2ccccc21 — higher, 7.4%
- CNC(=O)CCCN1C(=O)c2ccccc2Sc2ncccc21 — higher, -2.17%
- Nc1c(Cl)ncnc1NCCc1ccc(O)cc1 — higher, -6.45%
- CN(C)c1ccncc1C(=O)Nc1ccc(F)cc1F — higher, -3.76%
- CN(Cc1ccc(OC(F)F)cc1)C(=O)c1cccc(S(=O)(=O)N2CCN(Cc3ccccc3)CC2)c1 — higher, -14%
- CC(C)C(=O)N1CCN(c2ccc(NC(=O)c3ccc4c(c3)OCCO4)cc2Cl)CC1 — higher, -52.5%
- O=C(O)CN1C(=O)/C(=C\c2ccccc2OCc2ccc(Cl)cc2Cl)SC1=S — higher, 32%
- COc1ccc(CCC(=O)Nc2ccc(Cl)c(S(=O)(=O)N3CCCC3)c2)cc1 — higher, 12.1%
- O=C(NC1CCCC1)C1CCN(C(=O)c2cccc(Cl)c2)CC1 — higher, -22.6%
- CCCCc1ccc(NC(=O)c2ccc(N(C)S(C)(=O)=O)cc2)cc1 — higher, -25.4%
- CCOC(=O)c1c(NC(=O)COc2ccccc2C#N)sc2c1CC(C)(C)NC2(C)C — higher, -41.5%
- CCCCCCCCNc1ncnc2[nH]ncc12 — higher, -9.61%
- COc1ccc2c(C#N)c3ccccn3c2c1 — higher, 37.4%
- CC(=O)Nc1cccc(C(=O)Nc2ccc(S(=O)(=O)NC3=NCCCCC3)cc2)c1 — higher, -23%
- CCN1/C(=C2\C(=O)N(C)C(=S)N2c2ccccc2)C=Cc2ccccc21 — higher, -4.3%
- Cc1ccn(CC(=O)N/N=C/c2cc([N+](=O)[O-])ccc2O)n1 — higher, 7.62%
- COc1ccc(OCCN2CCN(C(=O)c3ccc(OC(F)F)c(OC)c3)CC2)cc1 — higher, 2.42%
- CCOC(=O)C1(Cc2cccc(Cl)c2)CCCN(C(=O)c2ccoc2C)C1 (stereo not given) — higher, -4.52%
- O=C(N/N=C/c1coc2ccc(Cl)cc2c1=O)c1ccc(O)cc1 — higher, 18.6%
- COc1ccc(/C=N/Nc2nc3ccccc3[nH]2)c(OC)c1OC — higher, -27.8%
- CCCCCC(=O)N1CCN(S(=O)(=O)c2ccc3c(c2)OCCO3)CC1 — higher, -2.33%
- CC(C)N(C)c1ncnc2c1ncn2[C@H]1CN(Cc2ccncc2)C[C@@H](CO)O1 — higher, -19.9%
- O=C(CCn1cnc(-c2ccccc2)c1-c1ccccc1)N/N=C/c1ccccc1O — higher, 18.6%
- CC(Oc1ccccc1F)C(=O)NNC(=O)CC(C)c1ccccc1 (stereo not given) — higher, 12.4%
- CCNc1nc(NCC)n2c(SCC(=O)Nc3ccccc3C(F)(F)F)nnc2n1 — higher, -4.19%
- CN1CCc2c(OCc3ccc(F)cc3)cccc2C1=O — higher, -8.74%

System: not listed separately
Assay: VP16 transactivation inhibitors, counter-screen for SRC1 inhibitor project, cell-based, luminescence, high throughput (AID 588824)
Settings: cell-based VP16 transactivation luciferase luminescence; at 3.6 µM; active compounds read high

Point of comparison: `CN(C)c1ccncc1C(=O)Nc1ccc(F)cc1F`, inhibition -9.03%. Against it:
- CC(Oc1ccc(F)cc1)C(=O)Nc1cc(S(=O)(=O)N2CCCCC2)ccc1N1CCOCC1 (stereo not given) — higher, 6%
- CCCCCCCC[n+]1c(C)n(-c2ccccc2)c2ccc(NC(C)=O)cc21 — higher, 19.2%
- COc1ccc(-c2csc3ncnc(N4CCN(CCO)CC4)c23)cc1 — higher, 9.88%
- CCOc1cccc(C(=O)Nc2nc(-c3ccc(S(=O)(=O)N4CCOCC4)cc3)cs2)c1 — higher, -6.23%
- COc1ccc(Cl)cc1NC(=O)Nc1ccccc1C(N)=O — higher, 17.7%
- CC(=O)NCCOc1nc(N(C)C)nc(N(C)C)n1 — higher, 0%
- COc1cc2c(cc1NC(=O)/C=C/c1cc(OC)c(OC)c(OC)c1)oc1ccccc12 — higher, -2.37%
- CCCc1cc(-c2ccc(O)c(OCC)c2)c(C#N)c(N)n1 — higher, -2.24%
- O=C(NCc1ccccc1)C(c1ccccc1)N(Cc1cccs1)C(=O)c1cnccn1 (stereo not given) — lower, -20.6%
- Cn1c(=O)c2[nH]c(COc3ccc(C(C)(C)C)cc3)nc2n(C)c1=O — higher, 18.8%
- Cc1cc(C)c(OCCN2CCCC2)c(Cl)c1 — higher, 2.73%
- CC1CCN(C(=O)Cn2c3ccc(F)cc3c3nc4n(c(=O)c32)CCCS4)CC1 — higher, 3.44%
- CC(C)N1C(=O)/C(=C\c2nc3ccccc3c(=O)n2-c2ccccc2)c2ccccc21 — higher, 24.2%
- CNC(=O)CCCN1C(=O)c2ccccc2Sc2ncccc21 — higher, -3.21%
- CC(C)C(=O)N1CCN(c2ccc(NC(=O)c3ccc4c(c3)OCCO4)cc2Cl)CC1 — higher, -6.57%
- O=C(O)CN1C(=O)/C(=C\c2ccccc2OCc2ccc(Cl)cc2Cl)SC1=S — higher, -7.27%
- O=C(NC1CCCC1)C1CCN(C(=O)c2cccc(Cl)c2)CC1 — higher, -3.66%
- CCOC(=O)c1c(NC(=O)COc2ccccc2C#N)sc2c1CC(C)(C)NC2(C)C — lower, -13.1%
- CCCCCCCCNc1ncnc2[nH]ncc12 — higher, 19.6%
- COc1ccc2c(C#N)c3ccccn3c2c1 — higher, 7.81%
- CC(=O)Nc1cccc(C(=O)Nc2ccc(S(=O)(=O)NC3=NCCCCC3)cc2)c1 — higher, -8.18%
- CCN1/C(=C2\C(=O)N(C)C(=S)N2c2ccccc2)C=Cc2ccccc21 — higher, 2.2%
- Cc1ccn(CC(=O)N/N=C/c2cc([N+](=O)[O-])ccc2O)n1 — higher, 9.09%
- COc1ccc(OCCN2CCN(C(=O)c3ccc(OC(F)F)c(OC)c3)CC2)cc1 — higher, 2.73%
- CCOC(=O)C1(Cc2cccc(Cl)c2)CCCN(C(=O)c2ccoc2C)C1 (stereo not given) — higher, -3.85%
- O=C(N/N=C/c1coc2ccc(Cl)cc2c1=O)c1ccc(O)cc1 — higher, 17.8%
- COc1ccc(/C=N/Nc2nc3ccccc3[nH]2)c(OC)c1OC — lower, -23%
- CCCCCC(=O)N1CCN(S(=O)(=O)c2ccc3c(c2)OCCO3)CC1 — higher, -1.65%
- CC(C)N(C)c1ncnc2c1ncn2[C@H]1CN(Cc2ccncc2)C[C@@H](CO)O1 — higher, -7.41%
- O=C(CCn1cnc(-c2ccccc2)c1-c1ccccc1)N/N=C/c1ccccc1O — higher, 11.4%
- CC(Oc1ccccc1F)C(=O)NNC(=O)CC(C)c1ccccc1 (stereo not given) — higher, 2.31%
- CCNc1nc(NCC)n2c(SCC(=O)Nc3ccccc3C(F)(F)F)nnc2n1 — higher, -1.57%
- CN1CCc2c(OCc3ccc(F)cc3)cccc2C1=O — higher, -7.17%

With `CC1Cc2ccccc2N1S(=O)(=O)c1cccc(C(=O)N2CCN(c3ncccn3)CC2)c1` (stereo not given) the inhibition was 77.4% (active).
With `Nc1c(Cl)ncnc1NCCc1ccc(O)cc1` the inhibition was 27.9% (active).
In the case of `CN(Cc1ccc(OC(F)F)cc1)C(=O)c1cccc(S(=O)(=O)N2CCN(Cc3ccccc3)CC2)c1`, the inhibition is reported as 35% (active).
In the case of `COc1ccc(CCC(=O)Nc2ccc(Cl)c(S(=O)(=O)N3CCCC3)c2)cc1`, the inhibition is reported as 27.8% (active).
With `CCCCc1ccc(NC(=O)c2ccc(N(C)S(C)(=O)=O)cc2)cc1` the inhibition was 31.3% (active).
For `C/C(=N\NC(=O)C(C)Oc1ccc([N+](=O)[O-])cc1)c1ccccn1` (stereo not given), the inhibition was 45.6% (active).
